Test results from PubChem BioAssay AID1159580 (chemical genetic matrix, 2015).
In all, about 5,500 compounds went through this assay and about 2,000 (36%) were called active. About 18% were inconclusive and are not listed. No stated cut-off is given here; in the data, active means normalized growth mostly below about 0.91 (no sharp cut-off); inconclusive means no clear call, values can overlap the other calls; inactive means mostly above about 0.92. The list shows a part of the results.

Experiment: chemical genetic growth profiling, strain panel (AID 1159580);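 further: tested at 20 µM; growth read once vehicle control cultures reached saturation at 30 °C; 1 = growth at the plate median or of vehicle wells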
Conditions: growth OD

Measured: normalized growth

NC(=NCCC[C@H](N)C(=O)O)N[N+](=O)[O-]
inactive: S. cerevisiae deletion strains, locus YJL187C, strain SWE1 (second series), stronger effect = lower value 0.983 | S. cerevisiae deletion strains, locus YJR043C, strain POL32, stronger effect = lower value 0.995 | S. cerevisiae deletion strains, locus YKL009W, strain mrt4, stronger effect = lower value 1 | S. cerevisiae deletion strains, locus YKL068W, stronger effect = lower value 0.997 | S. cerevisiae deletion strains, locus YKL085W, strain MDH1 (second series), stronger effect = lower value 0.982 | S. cerevisiae deletion strains, locus YKL085W, strain MDH1, stronger effect = lower value 0.982 | S. cerevisiae deletion strains, locus YKL160W, strain elf1, stronger effect = lower value 1.01 | S. cerevisiae deletion strains, locus YKL190W, strain CNB1, stronger effect = lower value 0.99 | S. cerevisiae deletion strains, locus YKR001C, strain vps1, stronger effect = lower value 0.98 | S. cerevisiae deletion strains, locus YKR026C, strain gcn3, stronger effect = lower value 1.01 | S. cerevisiae deletion strains, locus YKR091W, strain srl3, stronger effect = lower value 1.02 | S. cerevisiae deletion strains, locus YLL001W, strain dnm1, stronger effect = lower value 1.02 | S. cerevisiae deletion strains, locus YLL026W, stronger effect = lower value 1.02 | S. cerevisiae deletion strains, locus YLL041C, strain sdh2, stronger effect = lower value 1.02 | S. cerevisiae deletion strains, locus YLR027C, strain aat2, stronger effect = lower value 1.03 | S. cerevisiae deletion strains, locus YLR039C, strain RIC1, stronger effect = lower value 0.971 | S. cerevisiae deletion strains, locus YLR058C, strain SHM2, stronger effect = lower value 1.01 | S. cerevisiae deletion strains, locus YLR102C, strain apc9, stronger effect = lower value 1.01 | S. cerevisiae deletion strains, locus YLR221C, strain rsa3, stronger effect = lower value 0.985 | S. cerevisiae deletion strains, locus YLR258W, strain gsy2, stronger effect = lower value 1.02 | S. cerevisiae deletion strains, locus YLR262C, strain YPT6 (second series), stronger effect = lower value 1.04 | S. cerevisiae deletion strains, locus YLR262C, strain YPT6, stronger effect = lower value 1.06 | S. cerevisiae deletion strains, locus YLR268W, strain sec22, stronger effect = lower value 1 | S. cerevisiae deletion strains, locus YLR320W, strain mms22, stronger effect = lower value 1.03 | S. cerevisiae deletion strains, locus YLR330W, strain CHS5, stronger effect = lower value 1.01 | S. cerevisiae deletion strains, locus YLR342W, strain FKS1 (second series), stronger effect = lower value 1.03 | S. cerevisiae deletion strains, locus YLR342W, strain FKS1, stronger effect = lower value 1.02 | S. cerevisiae deletion strains, locus YLR357W, strain rsc2, stronger effect = lower value 1.06 | S. cerevisiae deletion strains, locus YLR370C, strain arc18, stronger effect = lower value 1.02 | S. cerevisiae deletion strains, locus YLR371W, strain rom2, stronger effect = lower value 0.997 | S. cerevisiae deletion strains, locus YLR384C, strain iki3, stronger effect = lower value 1.03 | S. cerevisiae deletion strains, locus YLR418C, strain cdc73, stronger effect = lower value 1.04 | S. cerevisiae deletion strains, locus YML016C, strain PPZ1, stronger effect = lower value 1 | S. cerevisiae deletion strains, locus YML032C, strain rad52, stronger effect = lower value 0.989 | S. cerevisiae deletion strains, locus YML120C, strain ndi1, stronger effect = lower value 1.02 | S. cerevisiae deletion strains, locus YML124C, strain tub3, stronger effect = lower value 1 | S. cerevisiae deletion strains, locus YMR058W, strain fet3, stronger effect = lower value 1.04 | S. cerevisiae deletion strains, locus YMR078C, strain ctf18, stronger effect = lower value 0.997 | S. cerevisiae deletion strains, locus YMR125W, strain sto1, stronger effect = lower value 1.01 | S. cerevisiae deletion strains, locus YMR129W, stronger effect = lower value 1.02 | S. cerevisiae deletion strains, locus YMR205C, strain PFK2, stronger effect = lower value 1.03 | S. cerevisiae deletion strains, locus YMR223W, strain ubp8, stronger effect = lower value 1.05 | S. cerevisiae deletion strains, locus YMR231W, strain pep5, stronger effect = lower value 1.01 | S. cerevisiae deletion strains, locus YMR307W, strain GAS1, stronger effect = lower value 0.982 | S. cerevisiae deletion strains, locus YNL067W, strain RPL9B, stronger effect = lower value 0.973 | S. cerevisiae deletion strains, locus YNL071W, strain lat1, stronger effect = lower value 1.01 | S. cerevisiae deletion strains, locus YNL128W, strain TEP1, stronger effect = lower value 1.01 | S. cerevisiae deletion strains, locus YNL153C, strain GIM3, stronger effect = lower value 0.975 | S. cerevisiae deletion strains, locus YNL209W, strain ssb2, stronger effect = lower value 1.03 | S. cerevisiae deletion strains, locus YNL233W, strain BNI4, stronger effect = lower value 0.968 | S. cerevisiae deletion strains, locus YNL248C, strain rpa49, stronger effect = lower value 1.01 | S. cerevisiae deletion strains, locus YNL271C, strain bni1, stronger effect = lower value 1.01 | S. cerevisiae deletion strains, locus YNL298W, strain CLA4, stronger effect = lower value 1.01 | S. cerevisiae deletion strains, locus YNL307C, strain MCK1, stronger effect = lower value 1.01 | S. cerevisiae deletion strains, locus YNL322C, strain KRE1 (second series), stronger effect = lower value 1.03 | S. cerevisiae deletion strains, locus YNL322C, strain KRE1, stronger effect = lower value 0.994 | S. cerevisiae deletion strains, locus YNR049C, strain mso1, stronger effect = lower value 1.02 | S. cerevisiae deletion strains, locus YNR052C, strain pop2, stronger effect = lower value 1.01 | S. cerevisiae deletion strains, locus YOL006C, strain TOP1, stronger effect = lower value 0.974 | S. cerevisiae deletion strains, locus YOL012C, strain htz1 2.01 | S. cerevisiae deletion strains, locus YOL147C, strain pex11, stronger effect = lower value 1 | S. cerevisiae deletion strains, locus YOR001W, strain rrp6, stronger effect = lower value 1.04 | S. cerevisiae deletion strains, locus YOR061W, strain CKA2, stronger effect = lower value 1 | S. cerevisiae deletion strains, locus YOR069W, strain VPS5, stronger effect = lower value 1.01 | S. cerevisiae deletion strains, locus YOR070C, strain gyp1, stronger effect = lower value 1.02 | S. cerevisiae deletion strains, locus YOR080W, strain dia2, stronger effect = lower value 1.02 | S. cerevisiae deletion strains, locus YOR083W, strain WHI5, stronger effect = lower value 1.03 | S. cerevisiae deletion strains, locus YOR106W, strain vam3, stronger effect = lower value 1.05 | S. cerevisiae deletion strains, locus YOR136W, strain idh2, stronger effect = lower value 0.997 | S. cerevisiae deletion strains, locus YOR144C, strain elg1, stronger effect = lower value 1 | S. cerevisiae deletion strains, locus YOR184W, strain ser1, stronger effect = lower value 1.02 | S. cerevisiae deletion strains, locus YOR265W, strain rbl2, stronger effect = lower value 1.02 | S. cerevisiae deletion strains, locus YOR270C, strain vph1, stronger effect = lower value 1.04 | S. cerevisiae deletion strains, locus YOR290C, strain snf2, stronger effect = lower value 1.02 | S. cerevisiae deletion strains, locus YOR316C, strain cot1, stronger effect = lower value 1.01 | S. cerevisiae deletion strains, locus YPL051W, strain arl3, stronger effect = lower value 1.02 | S. cerevisiae deletion strains, locus YPL055C, strain LGE1, stronger effect = lower value 0.95 | S. cerevisiae deletion strains, locus YPL078C, strain atp4, stronger effect = lower value 1.03 | S. cerevisiae deletion strains, locus YPL106C, strain sse1, stronger effect = lower value 1.04 | S. cerevisiae deletion strains, locus YPL240C, strain hsp82, stronger effect = lower value 1.01 | S. cerevisiae deletion strains, locus YPL241C, strain CIN2, stronger effect = lower value 1 | S. cerevisiae deletion strains, locus YPR119W, strain clb2, stronger effect = lower value 0.997 | S. cerevisiae deletion strains, locus YPR141C, strain kar3, stronger effect = lower value 0.998 | S. cerevisiae deletion strains, locus YPR163C, strain tif3, stronger effect = lower value 0.997 | S. cerevisiae deletion strains, locus YPR167C, strain met16, stronger effect = lower value 0.999 | S. cerevisiae deletion strains, strain wtn01, stronger effect = lower value 1 | S. cerevisiae strains, strain wild type, stronger effect = lower value 1
